Source: PubChem BioAssay (The Scripps Research Institute Molecular Screening Center)
GPR151 activ: activates the human receptor GPR151; Q8TDV0; PathHunter beta-arrestin GPR151 cells, luminescence; activation, % at 11.2 µM; 650,000 compounds, 1% hits; AID 1508602; in the data active = activation above about 4.9%;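 also: 0% = median of compound wells and 100% = cells with positive control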
TEAD-YAP block: TEAD-YAP interaction inhibition; HEK-TIYL cells, TEAD-Gal4/YAP UAS-luciferase luminescence; inhibition, % at 9.12 µM; 640,000 compounds, 1.4% hits; in the data active = inhibition above about 32%;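 also: 0% = median of test compound wells and 100% = reference inhibitor wells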
FBW7 activator: human FBW7 E3 ligase activation, primary screen. AID 1259310. normalized activity (activation), % at 26.1 µM. Q969H0. 650,000 compounds, 0.13% hits. AlphaScreen FBW7–phospho-cyclin E peptide binding, activator screen; in the data active = normalized activity above about 1.9%;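 also: purified mutant Fbw7 with reduced substrate affinity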
MITF primary: human MITF inhibition, primary screen. O75030. AlphaScreen MITF homodimerization, bead proximity signal. inhibition, % at 2.6 µM. 650,000 compounds, 0.91% hits; in the data active = inhibition above about 50%;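 also: 0% = vehicle wells with protein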
Target sequence (O75030 whole entry, looked up): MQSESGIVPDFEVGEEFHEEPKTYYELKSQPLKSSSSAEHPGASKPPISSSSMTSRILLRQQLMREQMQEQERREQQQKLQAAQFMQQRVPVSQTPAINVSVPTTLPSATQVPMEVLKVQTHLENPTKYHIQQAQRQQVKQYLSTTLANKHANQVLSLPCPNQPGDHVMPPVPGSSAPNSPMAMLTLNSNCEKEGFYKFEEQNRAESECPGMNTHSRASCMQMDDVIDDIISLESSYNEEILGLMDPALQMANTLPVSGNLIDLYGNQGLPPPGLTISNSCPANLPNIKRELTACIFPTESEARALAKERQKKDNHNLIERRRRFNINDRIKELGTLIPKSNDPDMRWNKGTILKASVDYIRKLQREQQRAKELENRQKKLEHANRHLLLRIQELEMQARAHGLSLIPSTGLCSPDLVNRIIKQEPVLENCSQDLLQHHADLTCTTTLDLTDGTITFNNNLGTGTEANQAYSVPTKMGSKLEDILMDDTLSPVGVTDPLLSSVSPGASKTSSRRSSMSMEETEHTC
MITF confirm: confirmation of human MITF inhibitors | AID 1259372 | shares compounds with MITF primary | AlphaScreen MITF homodimerization, biotin/His-MITF beads | inhibition, % at 2.6 µM | 4,700 compounds, 16% hits;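 active = inhibition above a cutoff derived from the DMSO control wells, cut at about 28% in these data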;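 also: 0% = MITF dimer wells with DMSO only; inhibitors lower the bead chemiluminescence by keeping MITF from dimerizing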
AS interf DR: AlphaScreen optical interference, dose response counter-screen; shares compounds with MITF primary; AlphaScreen optical interference counterscreen, cell-free; IC50, µM; 480 compounds, 6% hits; call rule not given here
AlphaScreen intf2: optically interferes with AlphaScreen signal; shares compounds with MITF primary; LysRS AlphaScreen counterscreen, signal interference, triplicate; inhibition, % at 2.6 µM; 4,700 compounds, 7.6% hits; AID 1259376;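 active = inhibition above a cutoff derived from the DMSO control wells, cut at about 30% in these data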
Numbers without * were called inactive; x = no result shown. This is a sample that favours compounds with a hit; in the whole collection about 3.5% have one here.

SMILES	GPR151 activ	TEAD-YAP block	FBW7 activator	MITF primary	MITF confirm	AlphaScreen intf2	others
O=C(Cc1ccccc1)n1nc(-c2cccnc2)nc1NCc1cccs1	0	-16	1	57*	-4	-5
CN1C(=O)CC(c2cn(Cc3ccccc3)c3ccccc23)C1=O (centres undefined)	2	-7	0	-2	x	x
O=[N+]([O-])c1ccccc1CN1CCN(C/C=C/c2ccccc2)CC1	1	11	0	58*	8	25
CCN1C(=O)/C(=C/c2ccc(OC)c(O)c2)SC1=Nc1cccc(C(=O)O)c1	-2	-4	-1	-10	x	x
C(=N\Nc1nn[nH]n1)/c1ccc2c(c1)OCO2	0	-11	0	2	x	x
COc1cc(OC)c(OC)cc1CN(CCCN(C)C)CCCN(C)C	1	2	0	54*	-10	-3
C=CCOc1ccccc1CN(C)CCc1ccccn1	0	9	0	65*	-12	-7
COc1ccc(CN2CCC(C(=O)NC(C)c3ccccc3)CC2)c(OC)c1 (centres undefined)	0	7	0	51*	10	17
O=C(/C=C/c1ccco1)Nc1nnc(-c2ccco2)s1	0	30	0	52*	57*	8	AS interf DR=>6.5
Cc1ccc(-c2csc(NC(=O)COc3ccccc3C(C)(C)C)n2)cc1	-1	-3	1	56*	-5	-4
COc1cc(OC)cc(C(=O)N2CCN(Cc3ccco3)CC2)c1	-2	2	0	59*	3	16
CCOC(=O)c1ccc(NC(=O)c2ccnn2C)cc1	-6	-43	0	-4	x	x
CCOC(=O)C(=O)C(C#N)c1ccccc1 (centres undefined)	1	-1	0	83*	11	19
Brc1csc(CN2CCN(Cc3ccc4c(c3)OCO4)CC2)c1	0	0	1	62*	10	13
CCN(CCN(C)C)Cc1cccc(OCc2ccccc2)c1	0	6	0	61*	-10	-4
COc1ccc(N=c2ssc3c2-c2cc(C)c(C)cc2NC3(C)C)c(OC)c1	3	2	0	9	x	x
CCOC(=O)Cc1csc(NC(=O)CC23CC4CC(CC(Br)(C4)C2)C3)n1	0	1	0	7	x	x
Nc1ccc(Oc2ccc3c(c2)C(=O)N(c2ccc(N)cc2)C3=O)cc1	1	-5	0	16	x	x
O=c1c2cccc3c2c(nn1Cc1ccccc1Cl)-c1ccccc1-3	0	3	0	3	x	x
Cc1ccccc1OCCNCC(C)O (centres undefined)	0	1	0	53*	4	9
Cc1ccccc1C(=O)Nc1ccc2c(c1)C(=O)NCCO2	0	-4	0	51*	-5	-5
Cc1ccc(C)c(N2CCN(S(=O)(=O)c3cc(C(=O)Nc4ccccc4C)ccc3F)CC2)c1	-1	0	0	3	x	x
Cc1cnc(CNc2cc(-c3ccccn3)nc(-c3ccccn3)n2)nc1	1	16	-1	110*	115*	100*
CC(=O)c1ccc(NCC(=O)Nc2ccc(Br)cc2F)cc1	3	3	0	-10	x	x
CC(O)(CNCCN1CCOCC1)COc1ccc(Cl)cc1 (centres undefined)	1	8	0	55*	73*	0	AS interf DR=>6.3
SMILES	GPR151 activ	TEAD-YAP block	FBW7 activator	MITF primary	MITF confirm	AlphaScreen intf2	others
CCOC(=O)C1CCCCN1Cc1ccccc1C(F)(F)F (centres undefined)	0	-9	0	53*	-3	6
Cc1cc(Nc2ccccc2)nc(Nc2ccc(-n3ccnc3)cc2)n1	4	-1	0	-2	x	x
O=C(CSc1nnc2scc(-c3ccccc3)n12)N1CCCCCC1	-2	-3	1	21	x	x
CCCc1cc(N2CCN(Cc3cc(F)ccc3OC)CC2)n2c(nc3ccccc32)c1C#N	-1	-8	0	7	x	x
O=C(CN1C(=O)NC2(CCCCCC2)C1=O)NC(=O)NCc1ccco1	-1	-4	0	70*	71*	12	AS interf DR=>7.2
CC(=O)c1cccc(-c2cnc3c(NC(CO)C(C)C)nccn23)c1 (centres undefined)	-1	4	-1	-3	x	x
Fc1ccc(C2CCN(Cc3ccncc3)CC2)cc1	0	17	0	60*	0	13
Cc1ccc(NC(=O)CN2CCN(c3ccccc3O)CC2)c(Br)c1	-2	6	0	16	x	x
O=C1NC(=O)c2cc(N3C(=O)c4cccc(Oc5ccc(Cl)cc5)c4C3=O)ccc21	-1	1	0	50	x	x
CC1CCC(N2CCN(Cc3ccc(Cl)cc3)CC2)CC1 (centres undefined)	-1	-10	0	69*	11	17
CC(=O)N1N=C(c2c(-c3ccccc3)c3cc(Br)ccc3[nH]c2=O)CC1c1ccco1 (centres undefined)	-1	3	1	16	x	x
O=C(NC1CCCCCCC1)c1cc(-c2ccccc2)nc2ccccc12	-1	1	0	8	x	x
CN(C)c1ccc(C(=O)n2nnc3ccccc32)cc1	0	0	0	61*	2	9
Nc1ccc(NCCO)c(N)c1	-1	-1	-1	57*	52*	-5	AS interf DR=>5.9
CC(C)n1c(Nc2cccc(N(C)C)c2)nc2c(NCCc3ccc(O)cc3)ncnc21	0	12	0	13	x	x
CCCCNC(=O)NN(C(=O)c1ccccc1N)C(C)(C)C	1	2	0	1	x	x
COc1ccc(-c2cc(NC(=NCc3ccco3)SC)n[nH]2)c(OC)c1	0	24	1	10	x	x
Nc1ccc2nc(-c3ccc([N+](=O)[O-])cc3)[nH]c2c1	-5	-13	0	3	x	x
CSc1ccc(CC(=O)NCC2CCC3(CCN(Cc4ccccn4)CC3)O2)cc1 (centres undefined)	0	6	0	69*	2	4
O=C(Nc1ccc2c(c1)OCO2)c1cc(C2CC2)on1	1	-47	0	-13	x	x
CCN(CC)S(=O)(=O)c1cc(C(=O)Nc2ccc(Cl)cc2)ccc1Br	2	-28	0	72*	-6	-1
CCc1ccccc1NC(=O)CN(C)C(=O)CN(C)Cc1ccccc1OC	0	-6	0	81*	16	15
CN(CCc1ccccn1)C(=O)c1ccc(F)cc1	-1	4	0	77*	0	3
O=C(c1ccco1)N1CCN(Cc2ccncc2)CC1	-1	-1	0	82*	7	27
CC(C)[C@@H](Cn1nc(-c2ccc(F)c(F)c2)ccc1=O)NC(=O)c1cnccn1	0	-2	0	15	x	x
SMILES	GPR151 activ	TEAD-YAP block	FBW7 activator	MITF primary	MITF confirm	AlphaScreen intf2	others
COc1c(Cl)cc(Cl)cc1C1C(C#N)=C(N)Oc2n[nH]c(-c3ccc4c(c3)OCO4)c21 (centres undefined)	0	-2	0	1	x	x
CCOC(=O)c1ccc(Oc2nc(N(C)C)nc(N(C)C)n2)cc1	1	-10	0	54*	3	7
Cc1cc(C)c(OCCCCN2CCNCC2)c(Cl)c1	-1	-10	0	70*	5	0
O=C(NCC1CCCO1)C(=O)NC1CCCCC1 (centres undefined)	-1	-27	0	17	x	x
CCOC(=O)c1cc2c(=O)n3ccccc3nc2n(C)c1=NC(=O)c1ccc(F)c(F)c1	-1	-5	0	-2	x	x
O=C(CSc1nc2ccsc2c(=O)n1Cc1ccc2c(c1)OCO2)c1ccc(F)cc1	1	-10	0	1	x	x
